Measured values from the supplement of paper PMC5662767.
Where a name gives a salt, the structure may show the parent alone.

What follows are compounds tested on Drosophila S2 cl14 SmoIP sensor cells (assay: normalized SmoIP GFP fluorescence (untreated unstimulated = 0%, untreated Hh-stimulated = 100%); higher = more Smo activation sensor fluorescence). Settings: stimulation: Hh conditioned medium (+Hh); compound concentration: 2 uM; 24 h.
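Also: flow cytometry read-out as median GFP intensity of gated cells, compounds added 30 min before Hh-conditioned or mock medium, mock-treated cells serving as unstimulated baseline.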

Structure (SMILES)	normalized SmoIP GFP fluorescence [%]
CC1C(=O)OC2C(O)C34C5CC(C(C)(C)C)C36C(OC(=O)C6O)OC4(C(=O)O5)C12O (stereo unspecified) [Ginkgolide-B]	85.5
Oc1ccc([C@H]2COc3cc(O)ccc3C2)cc1 [equol]	107
COC(=O)N[C@H](C(=O)N1CCC[C@H]1c1ncc(-c2ccc(-c3ccc(-c4cnc([C@@H]5CCCN5C(=O)[C@@H](NC(=O)OC)C(C)C)[nH]4)cc3)cc2)[nH]1)C(C)C	112
CC(C)c1cc(C(C)C)c(CC(=O)NS(=O)(=O)Oc2c(C(C)C)cccc2C(C)C)c(C(C)C)c1 [Avasimibe(CI-1011)]	111
CCNC(=O)Nc1ccc(-c2nc3c(c(N4CCOC[C@@H]4C)n2)CCN(C2COC2)C3)cc1	93.3
CCOC(=O)[C@H](CCc1ccccc1)N[C@@H](C)C(=O)N1[C@@H](C(=O)O)C[C@@H]2CCC[C@@H]21 [Ramipril(Altace)]	137
Fc1ccc(C(c2ccc(F)cc2)N2CCN(C/C=C/c3ccccc3)CC2)cc1 [flunarizine-dihydrochloride]	134
CC(C)c1nc(CN(C)C(=O)N[C@H](C(=O)N[C@@H](Cc2ccccc2)C[C@H](O)[C@H](Cc2ccccc2)NC(=O)OCc2cncs2)C(C)C)cs1 [Ritonavir]	109
Cc1ccc2nc(NCCN)c3ncc(C)n3c2c1	137
Cc1ccc(Nc2nccc(N(C)c3ccc4c(C)n(C)nc4c3)n2)cc1S(N)(=O)=O [pazopanib]	107
CNC(=O)c1cc(Oc2ccc(NC(=O)Nc3ccc(Cl)c(C(F)(F)F)c3)cc2)ccn1 [sorafenib]	107
